The term inhibition denotes the drop in the measured response relative to a control, in per cent.

Experimental findings from PubChem BioAssay AID1578 (Sanford-Burnham Center for Chemical Genomics, 2009) are described below.

Molecules are shown by their SMILES. In all, about 290,000 compounds went through this assay and about 3,000 (1%) were called active. For the sample, actives were picked, then their nearest neighbours and some compounds at random. Unmarked numbers belong to inactive results. Cut-off read from the data, not from the text of the source: active = inhibition mostly above about 36% (no sharp cut-off); inactive = mostly below about 34%.

This experiment in a line: inhibition of NOD1-driven NF-kB reporter – cell-based, luminescence, uHTS, primary screen (AID 1578).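 Note: HEK-293T reporter cells stimulated with the NOD1 agonist gamma-tri-DAP.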 As to conditions: NOD1-driven NF-kB luciferase reporter cells, at 4 µM, hits give high values. For orientation: Reporter assays use an easily measured gene product as a stand-in for the process of interest.
For `OCCN(CCO)CC(O)CN1c2ccccc2Sc2ccccc21` (configuration not stated), the inhibition was 2.7%.
Regarding `CS(=O)(=O)N(CC(=O)NCCSCc1c(F)cccc1Cl)c1cccc([N+](=O)[O-])c1`, the inhibition is -2.1%.
In the case of `COc1ccc(/C=C/c2nc3ccccc3n2Cc2ccccc2OC)cc1`, the inhibition was 5.5%.
`CN1CCN(c2ncnc3sc(-c4ccccc4)cc23)CC1`: the inhibition was 32%.
Regarding `CN1C/C(=C/c2ccsc2)C(=O)/C(=C/c2ccsc2)C1`, the inhibition is -44.5%.
The figure for `COc1ccccc1OCc1ccc(C(=O)N2CCOCC2)o1` is -11%.
For the molecule `O=C(c1cc2cc(Cl)ccc2o1)N1CCCC1`, the inhibition was -13%.
On to `NC(=O)c1c(NC(=O)c2ccccc2Cl)sc2c1CCC2`, for which the inhibition is -50%.
The figure for `O=C(N/N=C/c1cccc2nccnc12)c1ccccc1O` is 6%; for `COc1ccc(-c2[nH]ncc2CN2CCCC2c2nonc2C)c(F)c1` (configuration not stated) it is -55.4%.
For the molecule `CCOC(=O)c1cc2c(nc1N)CCCC2`, the inhibition is 1.3%.
The value for `CC(=O)n1cc(CO)c2ccccc21` was -5.2%; that for `Cc1oc(-c2ccc3c(c2)OCCO3)cc1C(=O)NCC(=O)O` was -22.5%; that for `C/C(=N\Nc1nc2ccccc2[nH]1)c1cc2ccccc2o1` was -21.6%.
For `CC(=O)C(C)n1c(CN2CCN(C(=O)c3ccco3)CC2)nc2c1c(=O)n(C)c(=O)n2C` (configuration not stated), the inhibition was -0.4%.
For `COc1ccc(-c2nc(C)ncc2-c2ccc(Cl)cc2)c(O)c1`, the inhibition is 5.6%.
As to `Cc1nn(CC(=O)NCC(C)c2ccccc2)c(=O)c2cccn12` (configuration not stated), the inhibition was -28.8%.
With `CCN(CC)NC(=O)Nc1ccccc1`, the inhibition was 1.7%.
The figure for `c1ccc(C2=NN(c3ccccc3)C(c3ccco3)C2)cc1` (configuration not stated) is 54.1% (active); for `CSCCC(NC(=O)c1cccc(C)c1)C(=O)O` (configuration not stated) it is 2%.
In the case of `O=C(OCc1ccc(Cl)cc1)c1cccnc1Cl`, the inhibition was -33%.
On to `CCn1c(O)c(C=Nc2ccccc2)sc1=O`, for which the inhibition is -27.2%.
The value for `CC1(C)Cc2c(sc(NC(=O)c3ccccc3)c2C(=O)O)CO1` was -22.9%; that for `COc1ccc(CCNC(=O)c2cccs2)cc1OC` was -51.6%.
Consider `CN1C(=O)/C(=C\c2ccccc2)Sc2ccc(C(=O)N3CCN(c4ccccn4)CC3)cc21`, for which the inhibition was 46.8%.
The figure for `O=C(NNc1ccc(F)cc1F)C1CCC1` is -1.9%; for `COc1cc(O)cc(O)c1C(=O)/C=C/c1ccccc1` it is 49.8% (active).
`N#C/C(=C(/O)CCl)c1nc2c(s1)CCc1ccccc1-2`: the inhibition is 78.6% (active).
`COCCNC(=S)N(CCc1c(C)[nH]c2ccccc12)Cc1ccco1`: the inhibition is -30.2%.
Regarding `COc1ccc(-c2[nH]c(-c3ccc(C)cc3)nc2SCC(=O)Nc2nccs2)cc1`, the inhibition was -13.3%.
Consider `Cc1ccc2cccc(OCc3ccccc3)c2n1`, for which the inhibition is -0.7%.
In the case of `COc1ccc(CNC(=O)C(c2ccc(C)o2)N(Cc2cccs2)C(=O)Cc2cccs2)cc1` (configuration not stated), the inhibition is 68.3% (active).
In the case of `Cc1ccc(CNC(=O)Cn2cncn2)cc1`, the inhibition is 8.6%.
Regarding `CCCNc1cc(=S)nc(N)[nH]1`, the inhibition was 5%.
Regarding `CCC(=O)Nc1nc2ccccc2n1Cc1ccccc1`, the inhibition is 23.4%.
Turning to `CC(C)(Oc1ccc(Cl)cc1)C(=O)Nc1ccc2oc(=O)ccc2c1`, the inhibition is -7.5%.
As for `N/C(=N\OC(=O)c1ccc([N+](=O)[O-])cc1Cl)c1ccccn1`, the inhibition was 45.8%.
Regarding `COc1ccc(-n2c(Cn3nnc4ccccc43)n[nH]c2=S)cc1`, the inhibition was 12%.
The figure for `CCN(CC)CCNC1=CC(=O)OC12CCCCC2` is -19.3%.
On to `CCCCCCCCNc1ncnc2ccccc12`, for which the inhibition was 54.9%.
Regarding `CCOC(=O)c1c(-c2ccc(C)o2)csc1NC(=S)NC(=O)c1cccs1`, the inhibition is 36.4%.
As for `Cc1ccccc1N(C(=O)c1ccccn1)C(C(=O)NCc1ccccc1)c1ccncc1` (configuration not stated), the inhibition was -21.2%.
The value for `Cc1ccc(C(=O)Nc2ccc(S(=O)(=O)Nc3cnc4ccccc4n3)cc2)cc1` was -14.5%.
The value for `O=C(CCCN1C(=O)/C(=C/c2cccs2)SC1=S)Nc1ccccn1` was 63.6% (active); that for `Cc1cc(Cl)n2c(nc3ccccc32)c1C#N` was -29.7%.
As to `COc1cc(NC(=O)/C=C/c2ccccc2[N+](=O)[O-])cc(OC)c1`, the inhibition was -36.1%.
In the case of `O=C(CSc1nc2ccccc2s1)Nc1ccc2c(c1)OCO2`, the inhibition was 12.2%.
Take `COc1ccc(CNC(=O)Cc2cn(C)c3ccccc23)c(OC)c1`: the inhibition is -7.1%.
As to `COC(=O)c1cccc(NC(=O)CCSc2ccc(Cl)cc2)c1C`, the inhibition is -10.1%.
The figure for `CCOC(=O)C1CCCN(C(=O)CCCn2nnnc2CN2CCOCC2)C1` (configuration not stated) is 45% (active); for `C/C(=N\NC(=O)c1cccc2ccccc12)c1cccs1` it is -68.3%.
The figure for `CCOC(=O)C1=C(CC)Nc2ccccc2N=C1NC(=O)CCNC(C)=O` is -28.2%.
For the molecule `Cc1cccc(C)c1NC(=O)C1C2C=CC(C2)C1C(=O)O` (configuration not stated), the inhibition was -40.2%.
In the case of `CCN(CC)CCNC(=O)CS(=O)Cc1nc(-c2ccc(C)cc2)oc1C` (configuration not stated), the inhibition is 13.6%.
Consider `Cn1c(=O)n(/N=C/c2ccccc2)c2ccccc21`, for which the inhibition was -23.6%.
With `O=C1c2ccccc2NC(c2cccs2)N1NS(=O)(=O)c1ccccc1` (configuration not stated), the inhibition is -22.6%.
As to `C(=N\Nc1nc2ccccc2[nH]1)/c1ccc2c(c1)OCCO2`, the inhibition was -1.4%.
For `CCn1nc([N+](=O)[O-])c(C(C#N)c2nc3ccccc3n2C)c(Cl)c1=O` (configuration not stated), the inhibition was 32%.
Consider `Cc1cnc(C(=O)Nc2ccc(C(=O)N(C)C3CCCCC3)cc2)cn1`, for which the inhibition was -6.2%.
As to `COc1cccc2cc(C(=O)OC3CCN(C)CC3)c(=O)oc12`, the inhibition was -29.1%.
The value for `COc1ccc(Cn2c3nc4ccccc4nc3c3c(=O)n(Cc4ccco4)cnc32)cc1` was 32.5%; that for `O=C(O)c1[nH]c2ccccc2c1C(c1cc(Br)ccc1O)c1c(C(=O)O)[nH]c2ccccc12` was 76.6% (active).
Regarding `COc1ccc(CNC(=O)c2ccc(CS(=O)(=O)Cc3ccccc3F)o2)cc1`, the inhibition is 6%.
On to `COc1ccc2c(c1)N(C)/C(=C/c1cccc[n+]1C)S2`, for which the inhibition was 2.2%.
`COC(=O)c1c(NC(=O)C(C)C)sc(C(=O)N2CCOCC2)c1C`: the inhibition was 5.6%.
The figure for `O=C(Nc1ccc(Oc2cccc(C(F)(F)F)c2)nc1)c1ccccc1` is 10.3%; for `C[n+]1ccccc1/C=C1\Sc2ccccc2N1CCO` it is -20.4%; for `CCc1cccc2c(C(=O)COC(=O)C3=NNC(=O)CC3)c[nH]c12` it is -12.4%.
As for `O=C(CC1C(=O)N(c2ccccc2)C(=O)N1C1CCCCC1)Nc1ccccc1` (configuration not stated), the inhibition was 11.7%.
As to `O=C(Nc1ccc(S(=O)(=O)N2CCCC2)cc1)c1ccc(CN2CCOCC2)cc1`, the inhibition is 44.6%.
In the case of `CCN(CC)c1ccc(C(=O)n2cnc3ccccc32)cc1`, the inhibition was 38.7% (active).
The figure for `Cc1ccc2c(c1)N(C(=O)CCC(=O)NCc1cccnc1)CC(C)O2` (configuration not stated) is -33%.
For `CCc1ccc(C2c3[nH]c4ccccc4c3CCN2C(=O)c2cc(C)nn2C)cc1` (configuration not stated), the inhibition was -25.9%.
In the case of `COc1cc(OC)cc(C(=O)Nc2cccc(NC(=O)c3ccccc3)c2)c1`, the inhibition is 2.4%.
For the molecule `C=CCNC(=O)/C(C#N)=C/c1ccc(OS(=O)(=O)c2ccc(C)cc2)c(OC)c1`, the inhibition was 10%.
As for `O/N=C/c1ccccc1Oc1ccc(Cl)cc1`, the inhibition was 72.6% (active).
For the molecule `O=C(NCC1CCCO1)c1cc2c([nH]c3ccccc32)c(-c2cccc(Br)c2)n1` (configuration not stated), the inhibition is 33.6%.
On to `CCOc1ccc(N2CC(C(=O)Nc3nnc(C4CCCCC4)s3)CC2=O)cc1` (configuration not stated), for which the inhibition was -28.2%.
Regarding `O=C(CCN1C(=O)c2ccccc2C1=O)OCN1C(=O)c2ccccc2C1=O`, the inhibition is 11.2%.
Regarding `COc1ccc(C(=O)O/N=C(\N)c2ccccn2)cc1`, the inhibition is 84.1% (active).
In the case of `CC(=O)c1ccc(NC(=O)C2CCCN(C(=O)c3ccc(Cl)cc3)C2)cc1` (configuration not stated), the inhibition is -22.6%.
With `O=C1COc2ccc(C(=O)COC(=O)CCc3ccc(S(=O)(=O)N4CCOCC4)cc3)cc2N1`, the inhibition was 1.2%.
In the case of `O=C(O)CCn1c(SCCOc2ccccc2)nc2ccccc21`, the inhibition is -29.9%.
`CCCCOc1ccccc1C(=O)N(Cc1ccco1)C1CCS(=O)(=O)C1` (configuration not stated): the inhibition is 25.4%.
Turning to `CCOc1ccc2nc(SC3CC(=O)N(c4ccc(OC)cc4)C3=O)sc2c1` (configuration not stated), the inhibition is 15.3%.
`COc1cc(/C=N/n2c(C)nc3ccccc3c2=O)cc(OC)c1O`: the inhibition was -6.8%.
`CS(=O)(=O)N(CC(=O)N/N=C/c1ccc(OCC(=O)N2CCOCC2)cc1)c1ccccc1Cl`: the inhibition is -22.8%.
In the case of `CC(C)NC(=O)c1ccc(COc2ccc(C(C)(C)C)cc2)o1`, the inhibition is 29.6% (active).
For `C/C=C(\CS(=O)(=O)c1ccccc1)S(=O)(=O)c1ccccc1`, the inhibition was 60.5%.
For `COC(=O)C1=C(C)Nc2c(c(=O)n(C)c(=O)n2C)C1c1ccc(C)cc1` (configuration not stated), the inhibition is -27.5%.
`COc1ccc(Oc2nc3c(c(=O)n(C)c(=O)n3C)n2C)cc1`: the inhibition was 18.3%.
On to `COc1ccccc1OCCCCN1CCC(C)CC1`, for which the inhibition was -6.9%.
Regarding `CC(=O)c1c(-c2ccccc2)[nH]c2ccccc12`, the inhibition was 5.8%.
Consider `Nc1nccnc1C(=O)OCC(=O)NNC(=O)c1ccccc1`, for which the inhibition was -27.6%.
The value for `COc1ccccc1/C=C/C(=O)/C=C/c1ccccc1O` was 94.3% (active); that for `CCOCCCNC(=S)NNC(=O)CCn1nc(C)c(Br)c1C` was -19.5%.
For `CCc1ccc(CN2CCC(C(=O)Nc3ccc(Oc4ccccc4)nc3)CC2)o1`, the inhibition is 32.5%.
